In the library only some 19% were active in any assay of this set; here they are far more common.
DT40 TDP1 CPT = growth inhibition of DT40 Tdp1-/-;hTDP1 cells with camptothecin (screen for TDP1 inhibitors). chicken DT40 Tdp1-/-;hTDP1 cells + 20 nM CPT, ATP luminescence, 48 h. Potency, µM (titrated, usually from 46.2 µM), without a hit: top-dose activity change, negative = growth inhibition, hits mostly inhibitors. 420,000 tested, 12% active. AID 686979; note: nearly all actives have a fitted effect of over 55% in size
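Chicken DT40 Tdp1-/- cells stably complemented with human TDP1 were seeded at 400 cells/well in medium containing 20 nM camptothecin, exposed to pin-transferred compounds, and grown at 37 °C for at least 48 hr. Viability was read as ATP luminescence.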
HT1080NT lethal = kills 2HG-producing HT-1080-NT fibrosarcoma cells; HT-1080-NT fibrosarcoma viability, CellTiter-Glo ATP luminescence, 48 h; Potency, µM (titrated, usually from 46.1 µM), inactives show at the highest dose activity, negative = less viability, usual class: cytotoxic; 360,000 tested, 1.6% active; AID 686970;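 note: NT is the 2HG producing partner of a matched IDH1 knockdown line; 0% = DMSO-treated cells and -100% = media-only wells without cells; nearly all actives have a fitted effect of over 55% in size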
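HT-1080-NT; 750 cells/well; 5% FBS RPMI; 48 h compound, 37 degrees C; CellTiter-Glo luminescence; curve fitting and curve-class assignment.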
HT1080 IDH1KD tx = kills HT-1080 cells with IDH1 knockdown; HT-1080 IDH1 knockdown viability, ATP luminescence, 48 h; Potency, µM (titrated, usually from 46.1 µM), inactives show at the highest dose activity, negative = toxicity, actives largely listed as cytotoxic; 360,000 tested, 2% active; AID 686971;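 note: 0% = DMSO wells and -100% = cell-free medium wells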
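After a 2 h attachment period, IDH1KD HT-1080 cells took pin-transferred compound for 48 h at 37 °C; ATP-based luminescence after 10 min room-temperature reagent incubation reported viability.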
KB-3-1 tox = kills parental KB-3-1 adenocarcinoma cells; AID 1347075; 400,000 tested, 1.4% active; Potency, µM (top dose mostly 46.1 µM), hits mostly cytotoxic; KB-3-1 viability, CellTiter-Glo ATP luminescence, 72 h; note: nearly all actives have a fitted effect of over 60% in size
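Here the drug-naive KB-3-1 line serves as comparator for MDR sub-line selectivity; cells received compound titrations, 72 h at 37 °C, then CellTiter-Glo readout.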
DT40 TDP1 no CPT = qHTS for Inhibitors of human tyrosyl-DNA phosphodiesterase 1 (TDP1): qHTS in cells in absence of CPT. 420,000 tested, 15% active. Potency, µM (highest dose often 46.2 µM), for the others: top-dose activity change, negative = growth inhibition, actives largely listed as inhibitors. DT40 Tdp1-/- hTDP1 cells, no CPT, ATP luminescence, 48 h. AID 686978, 2013; note: nearly all actives have a fitted effect of over 55% in size
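Growth of hTDP1-complemented DT40 Tdp1-knockout cells is measured by ATP luminescence after at least 48 hr compound exposure at 37 °C, with DMSO substituting for the 20 nM CPT used in the parallel screen.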
KB-V1 MDR tox = KB-V1 MDR subline cytotoxicity; KB-V1 MDR cells viability, CellTiter-Glo, 72 h; Potency, µM (doses to about 46.1 µM), actives largely listed as cytotoxic; 400,000 tested, 3.4% active; note: nearly all actives have a fitted effect of over 60% in size
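qHTS viability screen in drug-selected KB-V1 MDR cells: 72 h compound treatment at 37 degrees C, ATP luminescence end point.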
Numbers without * were called inactive; i = inactive; ? = inconclusive; . = no result shown; [ ] = remark or other dose. Calls come from the whole dose curve; as a rule, active = well fitted curve in the direction sought with a large enough effect; inconclusive = small, poorly fitted or top-dose-only effect, or another doubt; inactive = no such curve, though single readings can be large; an effect the other way counts as inactive or inconclusive. Unless noted, % is set by controls: 0 for no effect and ±100 for the full control effect; potency is the fitted concentration of half-maximal effect.

SMILES | DT40 TDP1 CPT | HT1080NT lethal | HT1080 IDH1KD tx | KB-3-1 tox | DT40 TDP1 no CPT | KB-V1 MDR tox
COc1ccc(Cl)cc1NC(=O)CCNC(=O)Cn1ccc2ccccc2c1=O | -5% | 11% | 8% | ? | ? | i
Cc1cccc(CNC(=O)c2cnc3sc(N4CCOCC4)nn3c2=O)c1 | -11% | . | . | . | -20% | .
COc1cc2c(C(=O)N3CCN(C)CC3)c(C)n(-c3ccccc3)c2cc1Br | 2% | -5% | -2% | i | 16% | i
O=C(Nc1ccc(S(=O)(=O)Nc2ncccn2)cc1)c1ccc(F)c(S(=O)(=O)N2CCOCC2)c1 | ? | 0% | 1% | i | -12% | i
Fc1ccc(-c2nnc(-n3nnc4ccccc43)c3ccccc23)cc1 | ? | 9% | 22% | i | 12µM* | i
COc1cc(C2CC(=O)c3c([nH]c(C(=O)OCC4CCCCC4)c3C)C2)cc(OC)c1OC (centres undefined) | 1.3µM* | . | . | . | 1.6µM* | .
COc1ccc(NC(=O)N2CC[C@@]3(CCCNC3)C2)cc1 | -20% | . | . | . | -21% | .
O=C(NCCS(=O)(=O)NCCc1ccccc1)c1ccccc1 | -1% | -1% | -4% | i | -11% | 16µM*
Cc1nn(C(=O)c2ccccc2)c(C)c1S(=O)(=O)N1CCCCCC1 | -13% | . | . | i | -24% | ?
CCc1ccc(/C=C/C(=O)c2ccc(S(=O)(=O)N(C)C)cc2)cc1 | ? | 8% | 0% | i | ? | 21µM*
O=C(O)/C=C/C(=O)c1ccc2c(c1)CCc1ccccc1-2 | 4.1µM* | 18µM* | ? | 13µM* | 3.7µM* | ?
COc1ccc(N2CCN(C(=O)c3ccc4c(c3)CC(c3ccccc3)OC4=O)CC2)cc1 (centres undefined) | ? | -27% | -20% | ? | 21µM* | ?
CC1(C(=O)NS(=O)(=O)C2CC2)CCN(C(=O)c2ccc(F)cc2Cl)C1 (centres undefined) | 3% | 23% | 10% | i | 21% | i
O=C(NCc1ccccc1)C12CC3CC(CC(Br)(C3)C1)C2 | 2% | 0% | -1% | i | 1% | i
COc1ccc(S(=O)(=O)N2CC(O)C[C@H]2C(=O)OCC(=O)N2CCCCCC2)cc1 (some centres undefined) | -2% | 0% | 4% | i | -21% | ?
CCC(CC)C(=O)N1c2ccccc2C(C)(c2ccccc2)CC1(C)C (centres undefined) | 18µM* | . | . | i | 23µM* | i
CCC1(CC)NC(=O)N(CC(=O)N2N=C(c3ccc(Cl)cc3)CC2c2ccco2)C1=O (centres undefined) | ? | -4% | -15% | i | ? | ?
COc1ccccc1CN1CC(C(=O)NC2CCOCC2)CCC1=O (centres undefined) | 7% | 10% | 29% | i | -22% | i
CCOC(=O)c1c(S(=O)(=O)N2CCCC(C(=O)Nc3ccc(C)cc3C)C2)c(C)n(CC)c1C (centres undefined) | ? | . | . | i | ? | i
CN(C(=O)CSc1nc(C2CC2)n(-c2ccccc2)n1)C1CCS(=O)(=O)C1 (centres undefined) | 26% | 2% | 1% | i | 3% | i
O=[N+]([O-])c1ccc(NC(=S)N2CCc3ccccc3C2)cc1 | -20% | -4% | 7% | i | ? | 23µM*
COc1ccc2c(c1)CCC2=O | 12% | . | . | i | 3% | i
COC(=O)c1ccc(/C=N\NC(=O)CC(=O)NCCc2ccccc2)cc1 | 2% | 0% | 1% | i | 13µM* | i
CCSc1ncc(Cl)c(C(=O)N(Cc2ccccc2)Cc2ccco2)n1 | ? | . | . | . | 16µM* | .
COc1ccc(C2=C(N3CCN(c4cccc(C)c4)C(C)C3)c3ccccc3C2=O)cc1 (centres undefined) | 21µM* | . | . | i | 26µM* | ?
SMILES | DT40 TDP1 CPT | HT1080NT lethal | HT1080 IDH1KD tx | KB-3-1 tox | DT40 TDP1 no CPT | KB-V1 MDR tox
COc1cc(NC(=O)Cn2ncc3c([nH]c4ccc(C)cc43)c2=O)cc(OC)c1OC | -4% | . | . | i | 2% | i
COc1ccc(CN2CCNC(=O)C2CC(=O)NCCCC2CCCC2)c(C)c1C (centres undefined) | ? | -1% | 5% | i | ? | i
Cc1cccc(C)c1NC(=O)c1csc([C@H]2C[C@H](O)[C@@H](CO)O2)n1 | -28% | 7% | 0% | i | 16% | i
COc1cc(Cl)ccc1OCc1cc(C(=O)N(C)Cc2cccc3cnccc23)no1 | 15µM* | ? | ? | ? | 12µM* | ?
CCn1c2ccccc2c2nnc(SCC(N)=O)nc21 | -2% | ? | 0% | i | -1% | i
COc1ccc(CC(=O)NC2CC(=O)N(c3cccc(F)c3)C2)cc1OC (centres undefined) | 7% | . | . | . | 0% | .
CN(C)c1ccc(/C=C2/C[N+](C)(C)C/C(=C/c3ccc(N(C)C)cc3)C2=O)cc1 | 2.6µM* | ? | 16µM* | 16µM* | 3.7µM* | i
Cc1c(Cl)cccc1-n1ncc(C(=O)N2CCOCC2)c1C1CCN(C(=O)OC(C)(C)C)CC1 | ? | . | . | i | -17% | i
C/C(=N\NC(=O)c1ccccc1)c1ccccc1F | 10% | -2% | 0% | i | 10% | i
CCOC(=O)c1c(NC(=O)Cc2ccccc2)sc2c1CCN(CC)C2 | ? | 5% | -21% | i | ? | i
COc1ccc(C(=O)CC(Sc2ccccc2N)c2ccc(OC)cc2)cc1 (centres undefined) | ? | -8% | -23% | 23µM* | ? | i
COc1ccc(CNc2nc3ccccc3n2CCN2CCCCC2)c(OC)c1 | 18µM* | -13% | -25% | i | 23µM* | 18µM*
S=C(NCCC(c1ccccc1)c1ccccc1)Nc1cccc(Cl)c1 | ? | ? | ? | i | 15µM* | ?
CC(Oc1ccc(Cl)cc1)C(=O)NNC(=S)NC(=O)c1ccco1 (centres undefined) | ? | ? | ? | ? | 16µM* | i

Screens from PubChem BioAssay.
